This is an account of results in PubChem BioAssay (NCI).

The panel holds about 83,000 compounds, 20% with a hit somewhere; the sample as a whole holds those more often.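 In brief: 96-well plates, 48 h treatment, single concentration, percent growth endpoint.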 Unmarked numbers belong to inactive results. Calls of active or inactive are those of the source. Rule for the calls: active = growth percent below 10; inactive = the rest.

Test systems include RPMI-8226 leukemia; OVCAR-8 ovarian; OVCAR-5 ovarian; OVCAR-4 ovarian; SK-OV-3 ovarian; IGROV1 ovarian; OVCAR-3 ovarian; HS 578T breast; NCI/ADR-RES ovarian; SR leukemia.
What all share (test): NCI-60 one-dose screen, 48 h (100 = growth as untreated, 0 = no growth, -100 = all killed)
Common to all, as to conditions: 10 µM unless noted

Take `COc1cc(-c2nn(-c3cccc(NC(=O)c4ccccc4)c3)cc2-c2ccncc2)ccc1Cl`: the growth is 9.39% (active) in the experiment on RPMI-8226 leukemia; 19.6% in the experiment on OVCAR-8 ovarian; 66.4% with OVCAR-5 ovarian; 46.5% with OVCAR-4 ovarian; 42.1% in the experiment on SK-OV-3 ovarian; 47.4% in the experiment on IGROV1 ovarian. In addition, the figures for the growth with OVCAR-3 ovarian, with HS 578T breast and in the experiment on NCI/ADR-RES ovarian were 0.0228% (active), -1.34% (active) and 0.342% (active), respectively.

For the molecule `C/C=C(\C)C(C(=O)NC1CCCCC1)N(C(=O)C1CCc2cc(F)ccc2O1)c1ccc(Cl)cc1` (centres undefined), the growth with SR leukemia was 111%; in the experiment with OVCAR-8 ovarian it was 98.3%; in the experiment on OVCAR-5 ovarian it was 103%; with SK-OV-3 ovarian it was 98.4%; in the experiment with IGROV1 ovarian, 103%; in the experiment with OVCAR-3 ovarian, 111%. Further, the growth in the experiment on HS 578T breast was 94.7%; in the experiment with NCI/ADR-RES ovarian, 97.2%.

Turning to `COc1ccc(S(=O)(=O)n2cc(C(=O)C(=O)Nc3ccncc3)c3ccccc32)cc1F`, the growth with RPMI-8226 leukemia was 48.6%; in the experiment on OVCAR-8 ovarian it was 69%; in the experiment with OVCAR-5 ovarian, 81.1%; in the experiment with OVCAR-4 ovarian, 73.4%; with SK-OV-3 ovarian it was 85%; in the experiment on IGROV1 ovarian, 72%. For the same molecule, the figures for the growth in the experiment with OVCAR-3 ovarian, in the experiment on HS 578T breast and in the experiment with NCI/ADR-RES ovarian were 85.6%, 88.1% and 67.2%, respectively.

`NC(=O)CCCN1C/C(=C\c2ccccc2)C(=O)c2ccccc21`: the growth in the experiment on RPMI-8226 leukemia was 101%; in the experiment on OVCAR-8 ovarian it was 98.4%; in the experiment on OVCAR-5 ovarian, 101%; in the experiment on OVCAR-4 ovarian it was 98.9%; with SK-OV-3 ovarian, 89.5%; with IGROV1 ovarian, 102%. For the same molecule, the growth in the experiment with OVCAR-3 ovarian was 109%; with HS 578T breast, 99.6%; in the experiment with NCI/ADR-RES ovarian it was 109%.

Regarding `COc1ccc(/C=C2\CN(Cc3cn(CCNc4ccnc5cc(Cl)ccc45)nn3)C/C(=C\c3ccc(OC)c(OC)c3)C2=O)cc1OC`, the growth in the experiment on RPMI-8226 leukemia was -1.73% (active); in the experiment on OVCAR-8 ovarian, -3.77% (active); in the experiment with OVCAR-5 ovarian it was 18.1%; in the experiment with OVCAR-4 ovarian, 29.8%; with SK-OV-3 ovarian it was 4.28% (active); with IGROV1 ovarian, 7.35% (active). Moreover, the growth in the experiment with OVCAR-3 ovarian was -13.9% (active); in the experiment on HS 578T breast, 23.4%; in the experiment with NCI/ADR-RES ovarian, 103%.

Consider `CN(C)c1cccc2c(S(=O)(=O)/N=C(\N)Nc3nc4ccccc4s3)cccc12`, for which the growth with RPMI-8226 leukemia is 62%; in the experiment on OVCAR-8 ovarian, 70.6%; in the experiment on OVCAR-5 ovarian it was 84.2%; with OVCAR-4 ovarian, 82.4%; in the experiment with SK-OV-3 ovarian, 46.6%; in the experiment with IGROV1 ovarian, 51.7%. Also, the results for the growth in the experiment with OVCAR-3 ovarian, in the experiment with HS 578T breast and in the experiment on NCI/ADR-RES ovarian were 8.44% (active), 68% and 48%, respectively.

Turning to `Cc1cc(C)n(-c2nnc3n2N=C(c2ccc(-c4ccccc4)cc2)CS3)n1`, the growth was 37.2% in the experiment on RPMI-8226 leukemia; 52.5% in the experiment with OVCAR-8 ovarian; 83.8% with OVCAR-5 ovarian; 74.7% in the experiment on OVCAR-4 ovarian; 56.8% in the experiment on SK-OV-3 ovarian; 69.6% with IGROV1 ovarian. The growth with OVCAR-3 ovarian was 15.6%; with HS 578T breast, 49.2%; with NCI/ADR-RES ovarian, 35%.

Consider `O=S(=O)(NCCNc1nccc(-c2c(-c3cccc(O)c3)nc3sccn23)n1)c1ccc(F)cc1`, for which the growth in the experiment with RPMI-8226 leukemia was 76.2%; in the experiment with OVCAR-8 ovarian, 67.6%; in the experiment on OVCAR-5 ovarian, 107%; with OVCAR-4 ovarian, 103%; in the experiment on SK-OV-3 ovarian, 85.9%; in the experiment on IGROV1 ovarian, 63.7%. The values for the growth with OVCAR-3 ovarian, in the experiment with HS 578T breast and in the experiment on NCI/ADR-RES ovarian were 86.8%, 83% and 97.9%, respectively.

`COc1ccc(C2C=C(c3ccc(Cl)cc3)N=C3SC=C(C)N32)c(Br)c1` (centres undefined): the growth was 14.9% in the experiment on RPMI-8226 leukemia; 18.6% with OVCAR-8 ovarian; 67% in the experiment with OVCAR-5 ovarian; 48.1% in the experiment with OVCAR-4 ovarian; 35.3% with SK-OV-3 ovarian; 46.1% with IGROV1 ovarian. Moreover, the growth in the experiment on OVCAR-3 ovarian was 10.8%; in the experiment with HS 578T breast, 56.3%; in the experiment with NCI/ADR-RES ovarian, 33.2%.

For the molecule `NC(=S)N/N=C(/CCN1CCCC1)CC(C1=C(O)C2=CCCCC2OC1=O)c1ccccc1` (centres undefined), the growth in the experiment with RPMI-8226 leukemia was 73.9%; with OVCAR-8 ovarian it was 88.2%; with OVCAR-5 ovarian it was 96.9%; in the experiment with OVCAR-4 ovarian, 62.2%; in the experiment with SK-OV-3 ovarian, 94.3%; with IGROV1 ovarian it was 52.8%. Further, the growth in the experiment with OVCAR-3 ovarian is 21.8%; in the experiment on HS 578T breast it was 96.7%; in the experiment with NCI/ADR-RES ovarian, 40.4%.

In the case of `COc1ccc(OC)c(C2OC(c3ccc4ccccc4c3O)=NN2C(C)=O)c1` (centres undefined), the growth in the experiment on RPMI-8226 leukemia was 66.6%; in the experiment with OVCAR-8 ovarian, 81%; in the experiment on OVCAR-5 ovarian, 102%; in the experiment with OVCAR-4 ovarian, 75.5%; in the experiment with SK-OV-3 ovarian, 58%; with IGROV1 ovarian, 75.8%. Further, the growth with OVCAR-3 ovarian was 52.4%; with HS 578T breast, 71.7%; with NCI/ADR-RES ovarian, 59.2%.

For the molecule `COc1cc(-c2nn(-c3cccc(NC(=O)Nc4ccc(Cl)c(Cl)c4)c3)cc2-c2ccncc2)ccc1Cl`, the growth with RPMI-8226 leukemia was -11.6% (active); in the experiment on OVCAR-8 ovarian it was -17.2% (active); with OVCAR-5 ovarian, 38%; in the experiment on OVCAR-4 ovarian, 19.8%; with SK-OV-3 ovarian it was 11.8%; in the experiment on IGROV1 ovarian it was 23.9%. In addition, the growth is -10% (active) in the experiment with OVCAR-3 ovarian, -6.95% (active) in the experiment with HS 578T breast and 0.321% (active) in the experiment with NCI/ADR-RES ovarian.

Regarding `CCOC(=O)c1cn2c3c(cccc3c1=O)C(=O)/C(=C/c1cccc(Cl)c1Cl)C2`, the growth was 92.4% with RPMI-8226 leukemia; 95.7% in the experiment with OVCAR-8 ovarian; 102% in the experiment with OVCAR-5 ovarian; 100% in the experiment on OVCAR-4 ovarian; 86.1% with SK-OV-3 ovarian; 99.7% in the experiment on IGROV1 ovarian. Moreover, the growth is 113% with OVCAR-3 ovarian, 100% in the experiment on HS 578T breast and 101% with NCI/ADR-RES ovarian.

Take `CCOC(=O)c1cn2c3c(cc(C)cc3c1=O)C(=O)/C(=C/c1ccccc1)C2`: the growth with RPMI-8226 leukemia was 110%; in the experiment with OVCAR-8 ovarian it was 82.1%; with OVCAR-5 ovarian, 90%; in the experiment on OVCAR-4 ovarian it was 88.1%; in the experiment with SK-OV-3 ovarian, 82.3%; with IGROV1 ovarian, 93.2%. In addition, the growth with OVCAR-3 ovarian is 96.7%; with HS 578T breast it was 103%; with NCI/ADR-RES ovarian it was 93.9%.

For `O=C(Nc1cccc(-n2cc(-c3ccncc3)c(-c3ccc(Cl)c(O)c3)n2)c1)Nc1cccc(C(F)(F)F)c1`, the growth in the experiment on RPMI-8226 leukemia was 1.63% (active); in the experiment with OVCAR-8 ovarian, 10.6%; with OVCAR-5 ovarian it was 62.4%; in the experiment with OVCAR-4 ovarian, 41.5%; with SK-OV-3 ovarian, 21.2%; in the experiment on IGROV1 ovarian, 28.6%. In addition, the growth is 0.81% (active) in the experiment with OVCAR-3 ovarian, 29.4% in the experiment on HS 578T breast and 24.9% with NCI/ADR-RES ovarian.
